Experiment in all cases: NCI-60 one-dose screen, 48 h (100 = growth as untreated, 0 = no growth, -100 = all killed)
Conditions in all cases: 10 µM unless noted

Test [1] concerns HCT-15 colon.
Test [2] relates to HT29 colon.
Test [3] concerns SNB-75 CNS.
Test [4] relates to SNB-19 CNS.
For test [5], the system named is U251 CNS.
For test [6], the system named is PC-3 prostate.
Test [7] deals with SK-MEL-5 melanoma.
In test [8] the test system is UACC-62 melanoma.
The subject of test [9] is LOX IMVI melanoma.
Test [10] relates to SK-MEL-28 melanoma.
For test [11], the system named is SK-MEL-2 melanoma.
Test [12] deals with SN12C renal.
In test [13] the test system is UO-31 renal.
The subject of test [14] is TK-10 renal.
For test [15], the system named is ACHN renal.
The test system of test [16] is CAKI-1 renal.
Test [17] deals with A498 renal.
The test system of test [18] is CCRF-CEM leukemia.
Test [19] relates to MOLT-4 leukemia.
Test [20] concerns EKVX NSCLC.

About 83,000 compounds went through this panel and 20% of them were active in at least one assay; those are over-represented in the sample as a whole.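 Assay: single dose, 48 h. Readout: percent growth (0 = no net growth; negative = cell death). Active: <10.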 Values without a mark were called inactive. Active and inactive are the calls of the source.

For `COc1cc(/C=C2\CCCC3=C2NC(C)=NC3c2cc(OC)c(OC)c(OC)c2)cc(OC)c1OC` (configuration not stated), the growth in [1] was 4.23% (active); in [2], 7.9% (active); in test [3], 21.9%; in [4] it was 61.2%; in test [5] it was 9.77% (active); in test [6] it was 42.7%. In addition, the growth in [7] was 19.1%; in test [8], 9.03% (active); in test [9] it was -41.2% (active); in test [10] it was 31.9%; in test [11], 26.6%; in test [12], 10.8%. Also, the growth in test [13] is 51.1%; in [14], 44.5%; in [15], 12.5%; in test [16], 11.4%; in test [17] it was 16.3%; in test [18] it was -19.1% (active). Besides, in test [19], the growth was -22.9% (active).
Regarding `CNC(C)=O`, the growth in test [1] was 105%; in [2], 94.8%; in test [3], 104%; in [4], 104%; in test [5], 93.4%; in test [6] it was 96.6%. The growth is 102% in test [7]; 105% in [8]; 95% in test [9]; 101% in test [10]; 104% in [11]; 100% in [12]. Moreover, the growth in test [13] was 93.3%; in test [14], 91.1%; in test [15], 118%; in test [16], 96.2%; in [17], 104%; in test [18] it was 103%. The growth in [19] is 95%.
For `C=CC(=O)N[C@H](/C=C/C(=O)OCC)Cc1ccc(-c2cc(Cl)cc(Cl)c2)cc1`, the growth in [1] is 79.2%; in test [2] it was 86.9%; in [3], 82.5%; in test [4] it was 91.1%; in test [5] it was 79%; in [6], 60.7%. The growth in test [7] is 72.8%; in [8], 60.9%; in [9] it was 86.7%; in [10], 113%; in test [11], 90.4%; in test [20], 91%. Also, the growth in test [12] was 88.6%; in test [13], 56.7%; in test [14] it was 89.1%; in test [15], 90.1%; in test [16], 79.4%; in test [18] it was 79.3%. Further, in [19], the growth was 74.3%.
For `FC(F)(F)c1cccc(-n2nnc3cnc(Nc4ccc(N5CCCCC5)cc4)nc32)c1`, the growth in test [1] was 66.1%; in [2] it was 74.3%; in test [3], 65.7%; in test [4], 94.3%; in test [5], 62.9%; in test [6], 50.2%. Besides, the growth in test [7] was 86.7%; in test [8], 48.2%; in test [9], 90%; in [10], -0.691% (active); in test [11], 96.8%; in [12], 91%. Further, the growth in [13] was 100%; in test [14], 97.2%; in test [15] it was 56%; in test [16] it was 72.9%; in test [17], 89.4%; in test [18] it was 34.1%. The growth in [19] was 63%.
Take `C[N+](C)(C)c1ccc(CC2c3ccccc3-c3ccccc32)cc1`: the growth in [1] is 98.1%; in test [2] it was 65.9%; in [3], -3.78% (active); in test [4] it was 23.2%; in test [5] it was 19.3%; in test [6], 56.1%. In addition, the growth in [7] was 77.1%; in test [8], 81.5%; in test [9], 86.3%; in test [10], 81.3%; in test [11] it was 81.5%; in test [20], 71.2%. The growth in [12] is 21.3%; in test [14], 93.3%; in test [15] it was 99.9%; in test [16] it was 86.8%; in test [17], 70.5%; in test [18], 69.9%. Besides, the growth in test [19] was 76.4%.
Turning to `NC(=O)c1c(NC(=O)c2ccc3c(c2)OCO3)sc2c1CCC(=O)C2`, the growth is -40.5% (active) in test [1]; -45.5% (active) in test [2]; -12.6% (active) in test [3]; 14.3% in test [4]; -9.21% (active) in test [5]; 3.13% (active) in [6]. In addition, the growth in [7] was -94.2% (active); in [8], -37.8% (active); in test [9], 15%; in test [10] it was -38.7% (active); in test [11] it was -57.8% (active); in test [20] it was 5.58% (active). Besides, the growth in test [12] was 8.18% (active); in test [13], -93.4% (active); in test [14] it was -20.2% (active); in test [15], -57.7% (active); in test [16], -80% (active); in test [18] it was -33.3% (active). Moreover, in [19], the growth is -20.8% (active).
As for `COc1cc(C2C=C(C)N=C3SC=C(C)N32)cc(OC)c1OC` (configuration not stated), the growth in test [1] is -20.4% (active); in test [2], -37.2% (active); in test [3], 24.6%; in test [4] it was 33.5%; in [5], -75.6% (active); in test [6], -17.6% (active). The growth in test [7] is -97.5% (active); in test [8] it was -61.3% (active); in test [9], -82.4% (active); in test [10], -75.5% (active); in [11], -39.5% (active); in [12] it was -8.33% (active). The growth is -87.2% (active) in test [13]; -22.5% (active) in test [14]; -75% (active) in test [15]; -49.9% (active) in test [16]; -27.6% (active) in [17]; -17.9% (active) in test [18]. Moreover, in [19], the growth is -2.68% (active).
`CC1=C(C#N)C(C)(C)C(C#N)=C(C)N1`: the growth was 98.6% in [1]; 105% in [2]; 79.5% in [3]; 95.9% in test [4]; 94.8% in test [5]; 84.7% in [6]. Further, the growth in [7] was 101%; in [8], 105%; in [9] it was 98.3%; in test [10], 110%; in test [11], 109%; in test [12] it was 99.5%. For the same compound, the growth in [13] is 91.1%; in test [14] it was 103%; in [15] it was 101%; in [16] it was 103%; in [17], 88.6%; in test [18] it was 98%. For the same compound, in [19], the growth was 102%.

The record behind these values is PubChem BioAssay (NCI).
